Sfp PPTase inh – qHTS Assay for Inhibitors of Bacillus subtilis Sfp phosphopantetheinyl transferase (PPTase); 4'-phosphopantetheinyl transferase ffp (Bacillus subtilis), Q9F4F7; Biochemical Sfp PPTase activity, qHTS; 3.5% of 310,000 active; AID 1490, 2009; Potency, µM, for inactives: largest response in the series, negative = inhibition, actives largely listed as inhibitors;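 further: the enzyme is Sfp with the accession as filed and its product quenches rhodamine fluorescence; 0% = enzyme reaction without inhibitor and -100% = no enzyme wells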
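Sfp 15 nM + cpd, 15 min RT; start w/ rhodamine-CoA 5 uM, BHQ-2-YbbR 12.5 uM (final); 50 mM Hepes pH 7.6, 10 mM MgCl2, 0.01% NP-40, 0.01% BSA; read 525/598 nm at 0 and 30 min.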
HP1b binding inh – HTS for Inhibitors of HP1-beta Chromodomain Interactions with Methylated Histone Tails; Chromobox protein homolog 1 (Homo sapiens), P83916; AlphaScreen HP1-beta / biotin-H3K9me3 peptide binding; Potency, µM (top dose mostly 114 µM), for inactives: top-dose activity change, negative = inhibition, most hits filed as inhibitors; 0.56% of 390,000 active; AID 540317, 2011; further: nearly all actives have a fitted effect of over 70% in size
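HP1-beta protein (50 nM final) preincubated 30 min at room temperature with biotinylated H3(1-18)K9me3 peptide (50 nM) in PBS pH 7.4, 0.01% Tween-20, then compound added for 30 min. AlphaScreen streptavidin donor/nickel chelate acceptor beads (10 ug/mL final), 30 min dark, luminescence read.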
JMJD2A Tudor inh – qHTS Assay for Inhibitors of JMJD2A-Tudor Domain; 4.4% of 390,000 active; AlphaScreen JMJD2A-Tudor / H3K4me3 peptide binding; AID 504339, 2011; Lysine-specific demethylase 4A (Homo sapiens), O75164; Potency, µM (top dose mostly 114 µM), inactives show at the highest dose activity change, negative = inhibition, hits mostly inhibitors; further: on the % scale 0 is the no-effect control and ±100 the full control effect; nearly all actives have a fitted effect of over 50% in size
Target sequence (O75164 whole entry, looked up, the tested form may be a part): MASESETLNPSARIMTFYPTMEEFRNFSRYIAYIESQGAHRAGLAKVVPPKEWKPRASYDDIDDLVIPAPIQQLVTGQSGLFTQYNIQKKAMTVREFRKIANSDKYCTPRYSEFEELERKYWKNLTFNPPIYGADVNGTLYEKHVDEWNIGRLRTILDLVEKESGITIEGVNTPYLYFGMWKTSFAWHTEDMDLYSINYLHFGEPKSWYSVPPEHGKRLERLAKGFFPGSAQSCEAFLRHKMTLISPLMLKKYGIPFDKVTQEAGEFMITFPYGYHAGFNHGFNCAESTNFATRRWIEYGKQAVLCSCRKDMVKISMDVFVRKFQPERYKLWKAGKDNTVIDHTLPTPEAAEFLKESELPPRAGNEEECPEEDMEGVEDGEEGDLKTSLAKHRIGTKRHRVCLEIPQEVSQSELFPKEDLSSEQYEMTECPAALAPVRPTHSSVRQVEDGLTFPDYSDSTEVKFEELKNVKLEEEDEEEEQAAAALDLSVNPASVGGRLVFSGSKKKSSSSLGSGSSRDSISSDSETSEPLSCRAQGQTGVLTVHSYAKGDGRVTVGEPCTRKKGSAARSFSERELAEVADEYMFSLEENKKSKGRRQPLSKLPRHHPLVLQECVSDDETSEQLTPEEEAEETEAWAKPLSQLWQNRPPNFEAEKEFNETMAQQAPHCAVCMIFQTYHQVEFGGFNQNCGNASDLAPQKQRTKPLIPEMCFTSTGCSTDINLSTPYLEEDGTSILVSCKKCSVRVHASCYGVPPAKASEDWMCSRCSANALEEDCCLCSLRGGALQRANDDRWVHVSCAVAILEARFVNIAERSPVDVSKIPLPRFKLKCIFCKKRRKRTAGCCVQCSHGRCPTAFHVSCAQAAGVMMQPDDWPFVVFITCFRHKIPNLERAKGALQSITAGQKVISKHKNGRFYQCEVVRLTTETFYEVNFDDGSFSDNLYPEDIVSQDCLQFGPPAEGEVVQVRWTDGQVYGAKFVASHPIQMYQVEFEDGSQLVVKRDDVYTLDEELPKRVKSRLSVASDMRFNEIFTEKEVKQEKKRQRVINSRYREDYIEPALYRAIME
G9a inh – qHTS Assay for Inhibitors of Histone Lysine Methyltransferase G9a; 8.8% of 350,000 active; G9a H3K9 monomethylation, AlphaScreen, 2 h; Potency, µM (titrated, usually from 102 µM), inactives show top-dose activity, negative = inhibition, actives largely listed as inhibitors; further: on the % scale 0 is the no-effect control and ±100 the full control effect; nearly all actives have a fitted effect of over 75% in size
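AlphaScreen read-out: biotin-H3K9 peptide (500 nM) methylation by 20 nM enzyme with 20 uM SAM, 2 h at room temperature after 15 min compound preincubation; anti-monomethyl H3K9 antibody plus donor/acceptor beads, 10 min dark.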
L3MBTL1 block – qHTS Assay for the Inhibitors of L3MBTL1; 0.66% of 230,000 active; AID 485360, 2010; AlphaScreen L3MBTL1–H3K9me1 peptide binding; Potency, µM (doses to about 57.1 µM), inactives show top-dose activity, negative = inhibition, hits mostly inhibitors; further: on the % scale 0 is the no-effect control and ±100 the full control effect; nearly all actives have a fitted effect of over 60% in size
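Read-out is AlphaScreen signal from streptavidin donor and nickel chelate acceptor beads (10 ug/mL final each) bridging L3MBTL1 (50 nM) and biotinylated K9-monomethylated H3(1-15) peptide (75 nM), after 30 min compound exposure at room temperature.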
BAZ2B inh – qHTS Assay for Inhibitors of BAZ2B; 4.4% of 360,000 active; Potency, µM (series often up to 114 µM), for the others: at the highest dose activity change, negative = inhibition, hits mostly inhibitors; Bromodomain adjacent to zinc finger domain protein 2B (Homo sapiens), Q9UIF8; AlphaScreen BAZ2B-H3K14Ac peptide displacement; further: on the % scale 0 is the no-effect control and ±100 the full control effect; nearly all actives have a fitted effect of over 60% in size
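AlphaScreen displacement: compounds (up to 110uM) incubated 30 min at room temperature with a preformed 50 nM BAZ2B/50 nM biotinylated H3K14Ac peptide complex in PBS pH 7.4 with Tween-20. Donor and acceptor beads at 10 ug/mL final added, 20 min light-protected before reading.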
* hit, by the source's call; ? = inconclusive; / = no result shown; [ ] = remark or other dose. Most compounds without a hit are left out; they make up all but 12% or so of the library. The call rests on the fitted dose curve; in most records, active means well fitted curve in the direction sought with a large enough effect; inconclusive means small, poorly fitted or top-dose-only effect, or another doubt; inactive means no such curve, though single readings can be large; an effect the other way counts as inactive or inconclusive. Potency means the concentration at half of the fitted maximal effect.

SMILES | Sfp PPTase inh | HP1b binding inh | JMJD2A Tudor inh | G9a inh | L3MBTL1 block | BAZ2B inh
CCOC(=O)C1=C(CSc2nc(-c3ccccc3)ccc2C#N)OC(N)=C(C#N)C1c1cccnc1 (configuration not stated) | 56µM* | 33% | -19% | 40µM* | / | 1%
COc1cc(OC)cc(C(=O)NC(=S)NNC(=O)[C@H]2C[C@@H]2c2ccccc2)c1 | -9% | -23% | ? | 20µM* | 1% | -19%
CC1CN(Cc2ccccn2)CCC1=O (configuration not stated) | 14% | 13% | -4% | 7.9µM* | 3% | -15%
COc1ccc(-c2cccc(-c3nc4ccc(Cl)cn4c3NC3CCCCC3)c2)cc1 | / | 18% | -34% | / | 0% | /
CCn1c(SCC(=O)c2cccs2)nnc1-c1ccco1 | 0% | 33% | -16% | 50µM* | -11% | -5%
CCOc1cccc2c1OC(c1cc(OC)c(OC)c(OC)c1)N1N=C(c3ccc(C)o3)CC21 (configuration not stated) | ? | 11% | -34% | 13µM* | -5% | ?
CCC1=NN(C(=O)c2ccc(C)cc2)C(O)(c2ccc(Br)cc2)C1 (configuration not stated) | 13% | 14% | -32% | 23%[59 µM] | -13% | ?
COc1ccc(N2CCN(Cc3cc(=O)oc4cc(-c5ccccc5)c(O)cc34)CC2)cc1 | 4% | 9% | -24% | -14%[59 µM] | -2% | 13%
CCN1C(=O)/C(=C2\C=Cc3cc(C)ccc3N2CC)OC1=S | 1% | ? | ? | ? | ? | ?
O=C(N/N=C/c1cccnc1)c1cc(-c2cccs2)nc2ccccc12 | 26% | 25% | 0%[57.1 µM] | 6%[59 µM] | -4% | -1%
Fc1ccc(Nc2c(-c3c[nH]c4ccccc34)nc3ccccn23)cc1 | / | ? | 35µM* | ? | / | ?
C=CCc1ccc(OCCCCN2CCC(C)CC2)c(OC)c1 | -16% | -24% | 2.8µM* | ? | 2% | ?
CCOC(=O)c1cnc(NCc2ccc(Cl)cc2)c2ccccc12 | / | 90%[57 µM] | 117% | 68%[59 µM] | / | 115%
c1ccc(C2=Nc3c(ccc4ccccc34)C(c3ccncc3)=NN2)cc1 | -15% | ? | 35µM* | / | -6% | 35µM*
CCC(Oc1ccccc1)C(=O)Nc1ccccc1OCc1cc(=O)n2ccccc2n1 (configuration not stated) | / | 24%[57 µM] | 3% | -26%[59 µM] | / | 11%
CCN(CC)CCCNc1oc(-c2ccc(OC)cc2)nc1C#N | / | 19% | -27% | -3%[59 µM] | / | -18%
CCN(CC)S(=O)(=O)c1ccc(NC(=O)CCC2CCCCC2)cc1 | 3% | 69% | 1% | 0%[12.7 µM] | / | 3%
CC(C)(C)C(=O)Cn1c(=O)n(CCCCCC(=O)NCc2ccc3c(c2)OCO3)c(=O)c2sccc21 | / | 11% | -5% | -4%[59 µM] | / | -3%
Cc1ccc(C(=O)/C=C/c2cn(CN3CCN(C)CC3)c3ccccc23)cc1 | ? | 42% | -19% | -4%[59 µM] | / | 9%
COc1ccc(C)cc1NC(=O)c1c(C(=O)Nc2cccc(C)c2C)sc2nc(C)cc(=O)n12 | / | -1% | -13% | -11%[59 µM] | / | 0%
CC(=O)C1=C(C)N(CC2CC2)C(=O)N[C@H]1c1cccs1 | 25% | 28% | -11% | 18% | -4% | -4%
COc1cccc(NC(=O)CSc2ncnc3c2oc2ccccc23)c1 | 71µM* | 32% | -14% | 13% | / | 7%
CCOC(=O)CNS(=O)(=O)c1ccc(F)cc1Br | -9% | 29% | -12% | / | / | /
CC(O)CNc1ncnc2nc[nH]c12 (configuration not stated) | 17% | 41% | -6% | 11%[2.33 µM] | 3% | 5%
CCN1C(=O)S/C(=C\c2ccc(N3CCOCC3)cc2C)C1=O | -5% | 26% | -9% | ? | 2% | -33%
SMILES | Sfp PPTase inh | HP1b binding inh | JMJD2A Tudor inh | G9a inh | L3MBTL1 block | BAZ2B inh
O=C(C1CCN(c2nnc(-n3cccc3)s2)CC1)N1CCN(Cc2ccc3c(c2)OCO3)CC1 | -8% | 26% | -30% | ? | ? | ?
CC(=O)Nc1ccc(N2CCN(Cc3ccccc3)CC2)cc1 | 8% | 17% | -19% | -8% | / | -19%
CCOc1cc(N2CCOCC2)c(OCC)cc1NCC(=O)N1CCN(Cc2ccccc2)CC1 | 56µM* | 20µM* | 0.79µM* | / | / | 20µM*
CC(=O)c1ccc(NC(=O)c2sc3nc(N4CCOCC4)c4c(c3c2N)CCCC4)cc1 | ? | 30% | 5% | 25µM* | / | -28%
Cc1cc(N2C(=O)C(O)=C(C(=O)c3ccco3)C2c2ccc(Cl)cc2)no1 (configuration not stated) | 11% | 28% | 4% | ? | / | -23%
N#CC1=C(N)Oc2c(ccc3ccccc23)C1c1cccs1 (configuration not stated) | 50µM* | -5% | -30% | 7.1µM* | / | ?
COc1ccc(-c2noc3c2-c2nc(-c4ccccc4F)sc2CC3)cc1 | -21% | 33% | -6% | 22µM* | 1% | -7%
CCc1cccc(C)c1NC(=O)c1cc(S(=O)(=O)N2CCCCCC2)cn1C | / | 22%[57 µM] | -11% | 1%[59 µM] | / | -5%
Cn1c(-c2ccc(F)cc2)cnc1SCC(=O)Nc1ccccc1N1CCOCC1 | -4% | 18% | -28% | 45µM* | -10% | ?
COc1ccc(-c2nnc(SCC(=O)Nc3c(C)cccc3C)nc2-c2ccc(OC)cc2)cc1 | / | -1% | -36% | ? | / | -14%
O=C(CC1N=C2c3ccccc3N=C(SCc3cccc(Cl)c3)N2C1=O)NCCc1ccccc1 (configuration not stated) | / | 29% | -27% | 9%[59 µM] | / | -19%
O=C(CSc1ncc2c(n1)-c1ccccc1N(Cc1ccc(F)cc1)S2(=O)=O)NCCc1ccccc1 | / | 24% | 0% | 9%[59 µM] | / | 0%
O=C(CCS(=O)CCC(=O)NCc1ccccc1)NCc1ccccc1 | 13% | 40% | -4% | 50µM* | 5% | -38%
COCCCN1C(=O)C(=O)/C(=C(/O)c2ccc(S(=O)(=O)N3CCCCC3)cc2)C1c1cccc(OC)c1 (configuration not stated) | 11% | 37% | 4% | 45µM* | / | -24%
Cn1nc(-c2ccccc2)c(CO)c1Oc1ccc(F)cc1 | 8% | -5% | 20µM* | 19% | / | -13%
OCCN1CCN(C(=S)c2ccc(Cl)c(Cl)c2)CC1 | 3.2µM* | ? | 56µM* | 2µM* | -7% | 8%
O=C(O/N=C\c1ccc(N2CCCCC2)c([N+](=O)[O-])c1)c1ccc(Cl)cc1Cl | 12% | ? | ? | 40µM* | -23% | ?
Cc1ccc(S(=O)(=O)c2nc(-c3ccccc3Cl)oc2NCCCN2CCOCC2)cc1 | -17% | -32% | ? | / | / | -11%
COc1ccccc1CNC(=O)CSc1ccc(C(=O)Nc2ccccc2OC)cc1[N+](=O)[O-] | 50µM* | 13% | -10% | 10% | 8% | ?
CCOc1cc(N2CCOCC2)c(OCC)cc1NC(C)C(=O)N1CCC(C)CC1 (configuration not stated) | -2% | -5% | ? | 40µM* | 2% | -5%
